This is a sample that favours compounds with a hit; in the whole collection about 6.1% have one here.
TSHR agonist – activates the human thyroid stimulating hormone receptor; HEK293-CNG-TSHR cells (CNG channel as cAMP sensor), membrane potential dye, cAMP; Potency, µM (series often up to 57.1 µM), without a hit: at the highest dose activation, most hits filed as activators; actives 0.48% (n = 73,000); active = well fitted activation curve with a large enough effect in the main read-out, with a control signal flat, not every such curve was filed as active; inconclusive = small, poorly fitted or top-dose-only effect, or a change in a side signal; inactive = no such curve, though single readings can be large or run the other way; % of control where 0% means no effect;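 note: the control signal comes from parental cells without the receptor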
Target sequence (P16473 whole entry, looked up): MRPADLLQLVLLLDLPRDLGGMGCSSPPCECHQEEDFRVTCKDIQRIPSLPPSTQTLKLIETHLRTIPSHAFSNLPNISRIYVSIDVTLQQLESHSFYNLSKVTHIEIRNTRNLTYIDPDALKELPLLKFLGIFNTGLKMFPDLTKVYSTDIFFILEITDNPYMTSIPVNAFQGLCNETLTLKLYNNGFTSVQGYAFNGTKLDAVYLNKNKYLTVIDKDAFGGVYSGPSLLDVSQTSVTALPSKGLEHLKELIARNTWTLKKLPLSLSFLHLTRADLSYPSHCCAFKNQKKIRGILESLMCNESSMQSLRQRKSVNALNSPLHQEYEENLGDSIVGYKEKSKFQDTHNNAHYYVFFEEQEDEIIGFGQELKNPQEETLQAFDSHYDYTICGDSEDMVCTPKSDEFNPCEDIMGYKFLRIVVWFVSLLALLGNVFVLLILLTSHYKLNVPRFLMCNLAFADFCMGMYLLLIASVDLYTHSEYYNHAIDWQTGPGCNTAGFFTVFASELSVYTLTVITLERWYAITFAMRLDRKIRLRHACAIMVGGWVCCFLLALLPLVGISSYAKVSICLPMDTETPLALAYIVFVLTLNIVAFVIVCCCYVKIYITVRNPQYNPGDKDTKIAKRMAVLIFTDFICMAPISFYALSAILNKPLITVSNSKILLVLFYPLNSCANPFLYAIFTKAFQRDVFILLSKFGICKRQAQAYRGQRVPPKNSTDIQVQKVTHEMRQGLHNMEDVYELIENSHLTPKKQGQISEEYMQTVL
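cAMP rise detected as CNG-channel membrane depolarization by fluorescent dye (emission 590 nm), 30 min after compound, following 60 min dye loading containing 100 uM RO 20-1724 at room temperature. Cells: TSHR/CNG HEK 293, with parental CNG HEK 293 as control.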
ERK AVP block – vasopressin-driven ERK pathway inhibition. HEK293-V1b, vasopressin-stimulated pERK AlphaScreen. Potency, µM (titrated, usually from 57.5 µM), without a hit: at the top dose activity, negative = inhibition, usual class: inhibitors. actives 0.99% (n = 72,000). AID 995; note: % is set by controls: 0 for no effect and ±100 for the full control effect; nearly all actives have a fitted effect of over 55% in size
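HEK293 cells stably expressing V1b receptor, seeded overnight in 1% FBS, were treated with compounds for 30 min at 37C, then stimulated 5 min with 25 nM vasopressin; phospho-ERK read by AlphaScreen SureFire after lysis.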
GBA mod – human lysosomal glucosylceramidase modulation; purified enzyme, resorufin glucoside fluorescence (screen aimed at inhibitors), 20 min; P04062; Potency, µM; actives 1.1% (n = 48,000); in the data active = potency below about 15 µM; inconclusive = mostly about 16 µM to 33 µM;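 note: the screen sought inhibitors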
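Normal human glucocerebrosidase (0.2 nM final) was assayed with resorufin β-D-glucopyranoside (30 uM final) in 50mM citric acid/KH2PO4, 10mM sodium taurocholate, 0.01% tween-20, pH 5.9. Compounds were titrated; fluorescence (Ex 548, Em 600) read after 20 min at RT.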
PK Bst – pyruvate kinase (B. stearothermophilus) modulation; purified pyruvate kinase, luminescence ATP production; ribose 5-phosphate activator present at AC10; AID 361; Potency, µM; actives 1.2% (n = 51,000); in the data active = potency below about 11 µM; inconclusive = mostly about 12 µM to 25 µM;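 the screen sought inhibitors and activators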;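 note: scaled between full activation by ribose 5 phosphate and full inhibition by luteolin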
HEK293 cAMP cs – parental HEK293 cAMP activation (counter-screen); parental HEK293 CNG cAMP sensor, membrane potential fluorescence; Potency, µM (titrated, usually from 57.1 µM), inactives show top-dose activation, most hits filed as activators; actives 2.5% (n = 73,000); note: % of control where 0% means no effect; nearly all actives have a fitted effect of over 55% in size
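Counterscreen for endogenous-receptor signalling: CNG-channel HEK 293 cells report cAMP rise by membrane depolarization. After 60 min dye equilibration with 100 uM RO 20-1724, compounds incubated 30 min before bottom-read fluorescence at 590 nm.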
FLuc inh – blocks Photinus pyralis firefly luciferase activity; P08659; purified firefly luciferase, luminescence, 8 min; Potency, µM (top dose mostly 57.1 µM), inactives show at the top dose activity change, negative = inhibition, hits mostly inhibitors; actives 2.2% (n = 72,000); note: % is set by controls: 0 for no effect and ±100 for the full control effect; nearly all actives have a fitted effect of over 40% in size
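Firefly luciferase (PKLight detection mix) with 10 uM ATP in pH 7.2 imidazole buffer (KCl, MgCl2, Tween 20, BSA). Compounds tested across a concentration series (qHTS). Luminescence read after 8 min at ambient temperature.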
An asterisk follows results filed as active; i = inactive; ? = inconclusive; . = no result shown; [ ] = remark or other dose. Unless noted, calls come from the whole dose curve; as a rule, active = well fitted curve in the direction sought with a large enough effect; inconclusive = small, poorly fitted or top-dose-only effect, or another doubt; inactive = no such curve, though single readings can be large; an effect the other way counts as inactive or inconclusive. Potency is the fitted concentration of half-maximal effect.

SMILES	TSHR agonist	ERK AVP block	GBA mod	PK Bst	HEK293 cAMP cs	FLuc inh
COc1cc(C(=O)Nc2nc3ccccc3[nH]2)cc(OC)c1OC	9.2%	4.5%	>76.9	.	-4.2%	-20.4%
c1csc(-c2nnc(-c3ccc(N4CCOCC4)cc3)o2)c1	1.1%	7.0%	>76.9	?	10.8%	3.16µM*
Nc1nc2nccc(-c3ccc(Cl)cc3)n2n1	-7.6%	-8.3%	>76.9	6.04*	2.0%	?
COc1ccc(CN2C(=O)[C@@H]3C(c4ccccc4Cl)=NO[C@@H]3C2=O)cc1	.	-9.4%	.	>57	1.9%	0.5%
COc1ccc(N2CCN(S(=O)(=O)/C=C/c3ccccc3)CC2)cc1	10.1%	-16.5%	>76.9	>57	1.9%	-1.3%
c1cncc(-c2nnc(-c3cccs3)o2)c1	1.6%	-12.1%	>76.9	>57	-0.5%	-1.0%
CCCn1c(=N)n(CC(O)COc2cccc(C)c2)c2ccccc21 (stereo not given)	?	5.4%	12.1*	>57	15.8µM*	-0.6%
COc1nc(-c2ccccc2)ccc1-c1noc(-c2ccccc2)n1	19.1%	-8.9%	>76.9	.	5.4%	?
CCOC(=O)c1ccc(Nc2cc(C)nc(N3CCOCC3)n2)cc1	-10.3%	-27.7%	8.47*	1.52*	0.3%	0.0%
Fc1ccc(-c2nnc(Cc3nnc(-c4ccc(F)cc4)o3)o2)cc1	.	0.6%	>76.9	>57	13.1%	-4.9%
CCOC(=O)Cc1nc2ccccc2[nH]1	1.8%	3.3%	>76.9	>57	-1.0%	-0.9%
CCn1c(C)csc1=NC(=O)c1ccccc1	2.9%[11.4 µM]	12.2%	>76.9	>57	1.9%	-20.3%
O=C(CSc1nnnn1-c1ccccc1)NC(=O)Nc1ccc2c(c1)OCCO2	.	-7.8%	>76.9	.	25.3%	15.8µM*
O=C(CN(CCc1ccccc1)C(=O)Cn1nnc(-c2cccs2)n1)NCc1ccco1	?	9.2%	i	>57	25.1µM*	-0.3%
O=c1cc(-c2ccccc2O)oc2cc(O)ccc12	.	11.4%	.	.	.	.
CCOc1ccc(C(=O)COC(=O)CC)cc1	8.9%	-8.7%	.	.	2.9%	15.8µM*
Cc1ccc(-n2ncc3c(=O)n(CC(=O)OCc4ccccc4)cnc32)cc1	?	-10.9%	>76.9	>57	25.1µM*	-1.1%
CCCOC(=O)CSc1nnc(-c2ccc(Cl)cc2Cl)o1	-1.3%	-8.9%	>76.9	>57	19.8%	-8.5%
CSc1nc2ccc(NC(=O)C3CCCO3)cc2s1 (stereo not given)	-0.1%	-10.2%	>76.9	i	10.2%	25.1µM*
COc1ccc2nc(SCC(=O)Nc3ccc(S(=O)(=O)N4CCCC4)cc3)c(C#N)cc2c1	?	0.1%	>76.9	>57	3.16µM*	4.1%
COc1ccccc1-c1nccc(NCc2cccc(C)c2)n1	?	11.5%	.	.	?	2.2%[2.29 µM]
CN[C@@H](CC(C)C)C(=O)N[C@@H]1C(=O)N[C@H](CC(N)=O)C(=O)N[C@H]2C(=O)N[C@H]3C(=O)N[C@H](C(=O)N[C@H](C(=O)O)c4cc(O)cc(O)c4-c4cc3ccc4O)[C@H](O)c3ccc(c(Cl)c3)Oc3cc2cc(c3O[C@@H]2O[C@@H](CO)[C@@H](O)[C@@H](O)[C@H]2O[C@H]2C[C@](C)(N)[C@H](O)[C@H](C)O2)Oc2ccc(cc2Cl)[C@@H]1O	?	-3.1%	.	.	?	0.7%
O=C(CN(C(=O)CNS(=O)(=O)c1ccccc1)c1ccc2c(c1)OCCO2)NCc1ccco1	11.9%	12.6%	.	>57	6.3%	-0.9%
c1ccc(-c2cnc(CSc3ncnc4sccc34)o2)cc1	?	31.6µM*	>76.9	>57	15.8µM*	-5.3%
CC1CCN(CC[C@@H]2CCCN2S(=O)(=O)c2cccc(O)c2)CC1	15.4%	11.4%	.	.	8.3%	-5.1%
SMILES	TSHR agonist	ERK AVP block	GBA mod	PK Bst	HEK293 cAMP cs	FLuc inh
CC(C)Oc1ccc(NC(=O)c2ccncc2)cc1	10.0%	?	7.88*	>11.4	0.2%	-16.7%
CCOC(=O)c1cc2sc(C)cc2n1CC(=O)N1CCc2ccccc21	?	12.1%	>76.9	>57	7.94µM*	3.1%
CC(C)COc1ccc(-c2nnc(-c3ccncc3)o2)cc1	?	-3.8%	>76.9	2.32*	?	2.7%
CC(=O)Nc1ccc(S(=O)(=O)Nc2cccc(-c3nc4cc(C)ccc4o3)c2)cc1	2.9%	1.8%	7.86*	>57	-3.0%	-9.9%
O=P(O)(O)O[C@@H]1O[C@H](CO)[C@@H](O)[C@H](O)[C@@H]1O	-2.6%[11.4 µM]	-0.5%[11.5 µM]	.	.	-8.3%[11.4 µM]	0.3%[11.4 µM]
O=C(/C=C/Nc1ccc(F)c(Cl)c1)c1ccco1	31.1%	?	>76.9	i	22.4%	15.8µM*
Cc1cc(OCCCn2ccnc2)cc(C)c1Cl	16.2%[11.4 µM]	25.1µM*	.	.	24.3%[11.4 µM]	-1.1%
N#Cc1ccccc1-c1ccc2ncnc(NCc3cccs3)c2c1	?	-25.7%	.	.	15.8µM*	-0.5%[2.29 µM]
COc1ccccc1CNc1ncncc1-c1ccccc1OC	?	-11.3%	.	.	10µM*	0.8%[2.29 µM]
CC(=O)c1ccc(N2CCN(C(=O)c3cc(-c4ccc5c(c4)OCO5)nc4ccccc34)CC2)cc1	20.3%	-16.8%	>76.9	.	17.9%	7.94µM*
CCCNC(=O)OC[C@@H]1O[C@H](CCON=C(C)C)C=C[C@@H]1Oc1ccc(OC)cc1	3.1%[11.4 µM]	8.6%[11.5 µM]	.	.	-2.2%[11.4 µM]	0.3%[11.4 µM]
CCOc1ccc(Nc2cc(C)nc(N3CCOCC3)n2)cc1	3.5%	13.5%	3.43*	1.45*	5.0%	0.5%
Oc1ccccc1C1Nc2cccc3cccc(c23)N1	-34.6%	8.6%	>76.9	3.6*	-24.5%	-9.8%
Cc1cc(C(=O)OCC(=O)NCc2ccco2)c(C)n1-c1ccc(F)cc1	?	-21.1%	>76.9	>57	15.8µM*	-1.3%
CCCc1noc2c1/C(=N\O)CC(CC(C)SCC)C2 (stereo not given)	25.1µM*	.	.	.	15.7%	.
CCCCOc1ccc(C2C3CN(C(=O)OCC)CC=C3C(C#N)=C(N)C2(C#N)C#N)cc1OC (stereo not given)	11.8%	15.4%	15.2*	.	13.4%	-8.1%
O=C1C=C(Nc2nc(C(=O)O)cc(=O)[nH]2)c2ccccc2C1=O	-2.3%[11.4 µM]	4.1%[11.5 µM]	.	.	1.8%[11.4 µM]	3.9%[11.4 µM]
COC(=O)c1ccc(C(NC(=O)OCc2ccccc2)/C(=C/[C@@H](C)C(=O)NCc2cc(C)on2)c2cccnc2)cc1 (stereo not given in full)	10.9%	15.2%	.	.	6.7%	.
C[C@H](OP(=O)(O)O)[C@H](N)C(=O)O	0.0%[11.4 µM]	12.9%[11.5 µM]	.	.	4.0%[11.4 µM]	3.0%[11.4 µM]
Cc1occc1C(=O)Nc1ccc2ccccc2c1	9.3%	-29.5%	.	.	5.6%	20µM*
COC(=O)NC(c1ccco1)C(C(C)=O)C(=O)OC (stereo not given)	14.8%[11.4 µM]	27.6%[11.5 µM]	.	.	15.4%[11.4 µM]	.
O=C(CN(CCc1ccccc1)C(=O)CN1C(=O)COc2ccccc21)NCc1ccco1	9.8%	-7.0%	>76.9	>57	26.4%	0.5%
c1cncc(C2Nc3ccccc3-c3nc4ccccc4n32)c1 (stereo not given)	27.5%	-4.0%	>76.9	.	3.8%	-23.5%
COc1ccc(OC)c(C(c2nnnn2CCC(C)C)N2CCN(C(=O)c3ccco3)CC2)c1 (stereo not given)	?	21.2%	>76.9	>57	15.8µM*	-2.2%
COCCNC(=O)c1sc2nc(-c3ccccc3)cn2c1C	9.6%	5.4%	>76.9	.	9.1%	-13.6%
Nc1nc(Nc2cccc(F)c2)nc2ccccc12	?	-18.9%	12.8*	9.38*	-51.8%	10µM*

Screens from PubChem BioAssay.
